# Inconclusive results are not listed. Activity calls are given as the source filed them. Unless noted, the call rests on the fitted dose curve.
# Experiment: qHTS assay to identify small molecule agonists of the NFkB signaling pathway - cell viability counter screen (AID 1159515); further: nearly all actives have a fitted effect of over 55% in size
# Settings: NFkB-bla ME-180 viability, CellTiter-Glo luminescence, 5 h; series mostly up to 61 µM; activity, negative = cytotoxic: at the top concentration
# Summary of the method: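 NFkB-bla ME-180 cells, 2,000/well, were plated overnight at 37 C, 5% CO2, then exposed to compounds in DMSO for 5 hr. After the bla FRET read, CellTiter-Glo was added to the same wells; luminescence was read after 30 min at room temperature.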
# On the % scale 0 is the no-effect control and ±100 the full control effect.
row,SMILES,"activity, negative = cytotoxic"
1,ClCCCN1CCN(c2cccc(Cl)c2)CC1,-0.363% (inactive)
2,C[C@]12CC[C@H]3[C@@H](CC=C4C[C@@H](O)CC[C@@]43C)[C@@H]1CC[C@@H]2O,3.3% (inactive)
3,CCCCC(=O)Cl,0.474% [at 78.8 µM] (inactive)
4,CCCCCCI,-2.16% (inactive)
5,CC(C)[N+](=O)[O-],-5.11% (inactive)
6,OC(c1ccccc1)(c1ccccc1)C1CCNCC1,-0.726% (inactive)
7,CC(Cl)(Cl)[N+](=O)[O-],13.5% (inactive)
8,C=C(C)CN(CC)c1c([N+](=O)[O-])cc(C(F)(F)F)cc1[N+](=O)[O-],1.01% (inactive)
9,CN1CCN(C(=O)O[C@H]2c3nccnc3C(=O)N2c2ccc(Cl)cn2)CC1,-2.08% (inactive)
10,CCCCCCBr,-2.67% [at 78.8 µM] (inactive)
11,NC(=S)C(N)=S,-7.13% (inactive)
12,Cc1ncc2n1-c1ccc(Cl)cc1C(c1ccccc1F)=NC2,-16.2% (inactive)
13,COc1cccc(C(=O)NN(C(=O)c2cc(C)cc(C)c2)C(C)(C)C)c1C,-10.1% (inactive)
14,O=C1c2ccccc2C(=O)c2ccccc21,5.32% [at 28.5 µM] (inactive)
15,Cc1ncc(CNC(=O)N(CCCl)N=O)c(N)n1,-28.9% (inactive)
16,C[N+](C)=CCl,15% (inactive)
17,COc1cc(OC)nc(Oc2cccc(Oc3nc(OC)cc(OC)n3)c2C(=O)O)n1,3.56% (inactive)
18,CNC(=O)Oc1ccccc1C1OCCO1,4.54% (inactive)

row,SMILES,"activity, negative = cytotoxic"
1,O=[N+]([O-])c1cccc2cccnc12,-4.52% [at 78.8 µM] (inactive)
2,Cc1cc(C)nc(Nc2ccccc2)n1,5.83% (inactive)
3,OCCBr,-6.35% (inactive)
4,O=C(Nc1ccccc1)c1ccccc1I,-9.52% (inactive)
5,CC(C)(C)NCC(O)c1cc(Cl)c(N)c(Cl)c1 (stereo unspecified),-9.23% (inactive)
6,CC(N)=S,5.47% (inactive)
7,CCC(=O)C(CCN(C)C)(c1ccccc1)c1ccccc1,-0.0131% (inactive)
8,C[C@@H]1CN(C2CCC(C#N)(c3ccc(F)cc3)CC2)CC[C@]1(C(=O)O)c1ccccc1 (stereo partly specified),-8.03% (inactive)
9,N#CC(CCc1ccc(Cl)cc1)(Cn1cncn1)c1ccccc1 (stereo unspecified),-13.5% (inactive)
10,ClC(Cl)C(Cl)Cl,2.22% [at 78.8 µM] (inactive)
11,CC1(C(=O)Nc2ccc(O)c(Cl)c2Cl)CCCCC1,-1.86% (inactive)
12,CC1CCC(=O)O1 (stereo unspecified),17.2% (inactive)
13,C=CCC1=C(C)[C@@H](OC(=O)[C@@H]2[C@@H](C=C(C)C)C2(C)C)CC1=O,-2.44% (inactive)
14,CS(=O)(=O)c1cc(C(F)(F)F)ccc1C(=O)c1cnoc1C1CC1,-8.41% (inactive)
15,COc1cc2c(cc1OC)[C@@]13CCN4CC5=CCO[C@H]6CC(=O)N2[C@H]1[C@H]6[C@H]5C[C@H]43,6.44% (inactive)
16,CNC(=O)Oc1ccc(N(C)C)c(C)c1,8.8% (inactive)
17,NC(=O)O,5.41% (inactive)

# Experiment: qHTS assay to identify small molecule agonists of the endoplasmic reticulum stress response signaling pathway (AID 1159516; active means well fitted activation curve with a large enough effect in the signal ratio in the repeat runs, not every such curve was filed as active; the % refers to the signal ratio)
# Settings: ESRE-bla HeLa, ER stress beta-lactamase reporter, 5 h; series mostly up to 61 µM; activation: at the top concentration
# Summary of the method: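 CellSensor ESRE-bla HeLa cells, carrying a beta-lactamase reporter driven by the ER stress response element, were plated overnight and exposed to compounds for 5 hr at 37 C. Reporter activity was read as FRET substrate fluorescence after 2 hr at room temperature.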
row,SMILES,activation
1,ClCCCN1CCN(c2cccc(Cl)c2)CC1,-0.238% (inactive)
2,C[C@]12CC[C@H]3[C@@H](CC=C4C[C@@H](O)CC[C@@]43C)[C@@H]1CC[C@@H]2O,2.45% (inactive)
3,CCCCC(=O)Cl,1.31% [at 78.8 µM] (inactive)
4,CCCCCCI,-0.175% (inactive)
5,CC(C)[N+](=O)[O-],1.31% (inactive)
6,OC(c1ccccc1)(c1ccccc1)C1CCNCC1,2.28% (inactive)
7,CC(Cl)(Cl)[N+](=O)[O-],-1.34% (inactive)
8,C=C(C)CN(CC)c1c([N+](=O)[O-])cc(C(F)(F)F)cc1[N+](=O)[O-],-0.128% (inactive)
9,CN1CCN(C(=O)O[C@H]2c3nccnc3C(=O)N2c2ccc(Cl)cn2)CC1,1.09% (inactive)
10,CCCCCCBr,-0.468% [at 78.8 µM] (inactive)
11,NC(=S)C(N)=S,-2.68% (inactive)
12,Cc1ncc2n1-c1ccc(Cl)cc1C(c1ccccc1F)=NC2,-2.32% (inactive)
13,COc1cccc(C(=O)NN(C(=O)c2cc(C)cc(C)c2)C(C)(C)C)c1C,-1.87% (inactive)
14,O=C1c2ccccc2C(=O)c2ccccc21,2.29% [at 28.5 µM] (inactive)
15,Cc1ncc(CNC(=O)N(CCCl)N=O)c(N)n1,-1.7% (inactive)
16,C[N+](C)=CCl,3.06% (inactive)
17,COc1cc(OC)nc(Oc2cccc(Oc3nc(OC)cc(OC)n3)c2C(=O)O)n1,-0.0965% (inactive)
18,CNC(=O)Oc1ccccc1C1OCCO1,-1.67% (inactive)
19,O=[N+]([O-])c1cccc2cccnc12,0.666% [at 78.8 µM] (inactive)

row,SMILES,activation
1,Cc1cc(C)nc(Nc2ccccc2)n1,-0.303% (inactive)
2,OCCBr,2.85% (inactive)
3,O=C(Nc1ccccc1)c1ccccc1I,-0.0768% (inactive)
4,CC(C)(C)NCC(O)c1cc(Cl)c(N)c(Cl)c1 (stereo unspecified),-0.474% (inactive)
5,CC(N)=S,-0.792% (inactive)
6,O=[N+]([O-])c1ccc2c3c(cccc13)CC2,-6.58% (inactive)
7,CCOP(=O)(OCC)OP(=O)(OCC)OCC,-0.53% (inactive)
8,CCC(=O)C(CCN(C)C)(c1ccccc1)c1ccccc1,-0.744% (inactive)
9,C[C@@H]1CN(C2CCC(C#N)(c3ccc(F)cc3)CC2)CC[C@]1(C(=O)O)c1ccccc1 (stereo partly specified),0.0164% (inactive)
10,N#CC(CCc1ccc(Cl)cc1)(Cn1cncn1)c1ccccc1 (stereo unspecified),-3.96% (inactive)
11,ClC(Cl)C(Cl)Cl,3.03% [at 78.8 µM] (inactive)
12,CC1(C(=O)Nc2ccc(O)c(Cl)c2Cl)CCCCC1,2.39% (inactive)
13,CC1CCC(=O)O1 (stereo unspecified),-1.31% (inactive)
14,C=CCC1=C(C)[C@@H](OC(=O)[C@@H]2[C@@H](C=C(C)C)C2(C)C)CC1=O,3.53% (inactive)
15,CS(=O)(=O)c1cc(C(F)(F)F)ccc1C(=O)c1cnoc1C1CC1,-0.998% (inactive)
16,COc1cc2c(cc1OC)[C@@]13CCN4CC5=CCO[C@H]6CC(=O)N2[C@H]1[C@H]6[C@H]5C[C@H]43,-0.387% (inactive)
17,CNC(=O)Oc1ccc(N(C)C)c(C)c1,-0.062% (inactive)
18,NC(=O)O,-1.28% (inactive)

# Experiment: qHTS assay to identify small molecule agonists of the endoplasmic reticulum stress response signaling pathway - cell viability counter screen (AID 1159517); further: nearly all actives have a fitted effect of over 50% in size
# Settings: ESRE-bla HeLa viability, CellTiter-Glo luminescence, 5 h; series mostly up to 61 µM; activity change, negative = cytotoxicity: at the top concentration
# Summary of the method: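 CellTiter-Glo was added to wells already read for beta-lactamase FRET, and luminescence was recorded 30 min later. Cells: ESRE-bla HeLa, 1,500 per well, compound exposure 5 hr at 37 C.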
row,SMILES,"activity change, negative = cytotoxicity"
1,C[N+](C)=CCl,8.74% (inactive)
2,O=[N+]([O-])c1ccc2c3c(cccc13)CC2,-14.3% (inactive)
3,CCOP(=O)(OCC)OP(=O)(OCC)OCC,0.36% (inactive)
4,ClC(Cl)C(Cl)Cl,-12.6% [at 78.8 µM] (inactive)

# — PubChem BioAssay (Tox21)
